Experimental data taken from PubChem BioAssay (NCI).
About 83,000 compounds went through this panel and 20% of them were active in at least one assay; those are over-represented in the sample as a whole.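 Growth was measured after 48 h exposure to one concentration of compound in 96-well plates. Values under 10 count as active.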 Unmarked numbers belong to inactive results. Active and inactive are the calls of the source.

Assays:
Test in all cases: NCI-60 one-dose screen, 48 h (100 = growth as untreated, 0 = no growth, -100 = all killed)
Settings in all cases: 10 µM
[1] = tested on: NCI-H23 lung
[2] = tested on: NCI-H460 lung
[3] = tested on: HOP-92 NSCLC
[4] = tested on: NCI-H522 lung
[5] = tested on: A549/ATCC NSCLC
[6] = tested on: 786-0 renal
[7] = tested on: COLO 205 colon
[8] = tested on: DU-145 prostate
[9] = tested on: K-562 leukemia
[10] = tested on: MALME-3M melanoma
[11] = tested on: MDA-MB-231 breast
[12] = tested on: RXF 393 renal
[13] = tested on: SF-268 CNS
[14] = tested on: SF-295 CNS
[15] = tested on: SF-539 CNS
[16] = tested on: UACC-257 melanoma
[17] = tested on: M14 melanoma
[18] = tested on: NCI-H322M lung
[19] = tested on: HOP-62 NSCLC
[20] = tested on: NCI-H226 lung

SMILES	growth [1]	growth [2]	growth [3]	growth [4]	growth [5]	growth [6]	growth [7]	growth [8]	growth [9]	growth [10]	growth [11]	growth [12]	growth [13]	growth [14]	growth [15]	growth [16]	growth [17]	growth [18]	growth [19]	growth [20]
N#CC1=C(N)Oc2cc(N)ccc2C1c1cccnc1 (stereo not drawn)	92.1%	97.5%	111%	75%	100%	90.7%	113%	104%	83.3%	98.6%	101%	108%	93.4%	99.7%	96.1%	109%	87.3%			
COc1cc(CNC(=O)C2CSC3(C)c4ccccc4C(=O)N23)cc(OC)c1OC (stereo not drawn)	96.9%	106%	88.4%	68.8%	83.1%	102%	105%	109%	71.9%	109%	98.3%	98.7%	101%	104%	98.2%	73.8%	108%	99.7%	90.1%	
O=C1c2c(c3c4ccccc4n(CCCCCCN4CCOCC4)c3c3[nH]c4ccccc4c23)C(=O)N1O	81.5%	72.2%		67.3%	81.1%	5.72% (active)	36%	109%	-32.9% (active)	117%	48.5%	90.3%	92.9%	108%	92.4%		81.9%			
Cc1ccc(-n2nnnc2N)c(C)c1	98.1%			112%	104%	105%	117%	122%	115%	119%	110%	143%	114%	96.7%	123%	108%	104%	121%		
O=C1c2c(c(=O)[nH]c3ccccc23)CCN1Cc1ccccc1	102%	108%		90.6%	103%	99.8%		122%			98.4%	111%	110%	104%	90.4%	104%	102%		92.7%	
COc1cc(/C=C2\CCCC3C2=Nc2ccccc2NC3c2cc(OC)c(OC)c(OC)c2)cc(OC)c1OC (stereo not drawn)	8.47% (active)	-12.2% (active)		-6.47% (active)	5.87% (active)	1.85% (active)	0.19% (active)	4.98% (active)	5.35% (active)	-34.9% (active)	24.1%	-49.6% (active)	26%	-10.8% (active)	35.2%	16.3%	-0.908% (active)		-3.43% (active)	
O=C(N/N=C/c1c(Cl)cccc1Cl)c1ccccc1Nc1cccc(C(F)(F)F)c1	102%	88.6%		84.9%		102%	126%		77.2%		83.2%		95.5%	61.5%	75%	102%	99.4%		111%	
O=C(CCl)Nc1ccc(Cc2ccc(NC(=O)CCl)cc2)cc1	-10.4% (active)	-29.3% (active)	46.3%	-81% (active)	25.3%	-20.2% (active)	-56.1% (active)	32.3%	0.772% (active)	-67.5% (active)	-15.8% (active)	-50.7% (active)	10.1%	70.1%	-87.7% (active)	16.3%	-35.3% (active)		33.2%	
COc1ccc(/C(C#N)=C/c2ccccc2OC)cc1	41.7%	20.9%	74.4%	5.02% (active)	36.2%	52.4%	14.2%	68.1%	21%	19.9%	56.2%	25.5%	60.7%	22.9%	42.2%	47.8%	20.7%		44.7%	
Cc1[nH]c2ccccc2c1/C=N/Nc1ncnc2sc3c(c12)CCN(CC(=O)OC(C)(C)C)C3	91.6%		61.2%	58.4%		47.1%		80.5%	22.3%	120%	84.5%	-0.516% (active)	93.8%	88.8%	62.7%	63.6%	73.1%		92.4%	
COc1cc(C2C(C#N)=C(N)Oc3cc(O)ccc32)cc(OC)c1OC (stereo not drawn)	30.7%	9.65% (active)	49.7%	1.54% (active)	21.4%	40.6%	8.35% (active)	11.1%	9.12% (active)	43.5%	36.1%	-9.12% (active)	50.4%	0.55% (active)	4.64% (active)	64.2%	-15.6% (active)		53.2%	
CN1CCc2c(sc3nc4n(-c5ccc(Cl)cc5)c(=O)[nH]n4c(=O)c23)C1	97.4%				74.7%	84.8%	108%	103%	107%	98.5%	120%	118%	106%	104%	99.8%		99.3%			94.7%
Clc1ccc(C2=NN=C3C(Cc4ccccc4)=Nc4ccccc4N3C2)cc1	90%	86.8%	87.4%	38.4%	96.6%	64.1%	105%	70.1%	30.1%	95.5%	68.9%	82.1%	66.7%	86.3%	105%	104%	75.8%		83.3%	
COc1cc(/C=C/c2cc(/C=C/c3ccc(O)c(OC)c3)n(C(=O)Nc3ccc(C)cc3)n2)ccc1O	-10.4% (active)		-15.4% (active)	-19.3% (active)	4.71% (active)	-1.18% (active)	-25.8% (active)	2.02% (active)	2.29% (active)	17.3%	19.9%	-47.5% (active)	-11.5% (active)	0.531% (active)	5.95% (active)	4.8% (active)	2.3% (active)		11.6%	
NC(N)=N/N=C(\N=Nc1ccccc1)c1ccc(Cl)cc1	78.9%	40%		29.9%	52.7%	46.7%	48.1%	47.3%	1.17% (active)	85.6%	-12.5% (active)	41.5%	34.2%	-5.99% (active)	19.7%	70.9%	10.2%	64.8%		
COc1cc2cc(Oc3ccc(NC(=O)Nc4ccc(Cl)c(C(F)(F)F)c4)cc3)c(C)nc2cc1OC	3.46% (active)	-19.8% (active)	-22.3% (active)	-43.6% (active)	-17.2% (active)	-21.1% (active)	-49.5% (active)	12.7%	-9.54% (active)	-23% (active)	-50.6% (active)	-33.4% (active)	-10.2% (active)	-70.9% (active)	-36.2% (active)	-12.5% (active)	-73.6% (active)		-50.9% (active)	
O=C(CCl)Oc1ccc(OC(=O)CCl)cc1	78.3%	95%		-14.1% (active)	96%	82%		88.6%	93.6%	88.4%	81.1%	109%	93.8%	108%	72.8%	89.1%	85.9%	101%		
COc1cc2c3c(n([C@H]4CCOC4)c(=O)c2cc1OC)-c1cc2c(cc1C3=O)OCO2	17.4%	3.66% (active)		15.8%	32.5%	10.6%	35.8%	19.8%	59.6%	78%	91.8%	41.7%	31.7%	-5.69% (active)	1% (active)		23%			
COc1ccc(-c2cc(-c3ccccc3)nc(SCCCC(=O)NO)n2)cc1	-33.3% (active)	-10.3% (active)	-13.4% (active)	-7.67% (active)	-2.46% (active)	-13.5% (active)	-22.6% (active)	1.16% (active)	6.74% (active)	-9.2% (active)	-0.784% (active)	-40.8% (active)	-18.8% (active)	-39.6% (active)	0.299% (active)	-3.3% (active)	-21.8% (active)		-20% (active)	
